{
  "source": "paper PMC4336329",
  "about": "(PLoS ONE, 2015)",
  "note": "The whole screen tested about 310,000 compounds, of which about 14,000 (4.5%) showed an effect of 50% or more. The effect is printed as a negative number. The list comes from a sample in which strong results are over-represented; it also holds similar structures and randomly drawn compounds.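 Note: peak tail current of the secondary pulse compared with the same well before compound.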",
  "data": [
    {"target": "human ether-à-go-go-related gene (hERG) potassium channel (human, UniProt Q12809)", "sequence (Q12809 whole entry, looked up)": "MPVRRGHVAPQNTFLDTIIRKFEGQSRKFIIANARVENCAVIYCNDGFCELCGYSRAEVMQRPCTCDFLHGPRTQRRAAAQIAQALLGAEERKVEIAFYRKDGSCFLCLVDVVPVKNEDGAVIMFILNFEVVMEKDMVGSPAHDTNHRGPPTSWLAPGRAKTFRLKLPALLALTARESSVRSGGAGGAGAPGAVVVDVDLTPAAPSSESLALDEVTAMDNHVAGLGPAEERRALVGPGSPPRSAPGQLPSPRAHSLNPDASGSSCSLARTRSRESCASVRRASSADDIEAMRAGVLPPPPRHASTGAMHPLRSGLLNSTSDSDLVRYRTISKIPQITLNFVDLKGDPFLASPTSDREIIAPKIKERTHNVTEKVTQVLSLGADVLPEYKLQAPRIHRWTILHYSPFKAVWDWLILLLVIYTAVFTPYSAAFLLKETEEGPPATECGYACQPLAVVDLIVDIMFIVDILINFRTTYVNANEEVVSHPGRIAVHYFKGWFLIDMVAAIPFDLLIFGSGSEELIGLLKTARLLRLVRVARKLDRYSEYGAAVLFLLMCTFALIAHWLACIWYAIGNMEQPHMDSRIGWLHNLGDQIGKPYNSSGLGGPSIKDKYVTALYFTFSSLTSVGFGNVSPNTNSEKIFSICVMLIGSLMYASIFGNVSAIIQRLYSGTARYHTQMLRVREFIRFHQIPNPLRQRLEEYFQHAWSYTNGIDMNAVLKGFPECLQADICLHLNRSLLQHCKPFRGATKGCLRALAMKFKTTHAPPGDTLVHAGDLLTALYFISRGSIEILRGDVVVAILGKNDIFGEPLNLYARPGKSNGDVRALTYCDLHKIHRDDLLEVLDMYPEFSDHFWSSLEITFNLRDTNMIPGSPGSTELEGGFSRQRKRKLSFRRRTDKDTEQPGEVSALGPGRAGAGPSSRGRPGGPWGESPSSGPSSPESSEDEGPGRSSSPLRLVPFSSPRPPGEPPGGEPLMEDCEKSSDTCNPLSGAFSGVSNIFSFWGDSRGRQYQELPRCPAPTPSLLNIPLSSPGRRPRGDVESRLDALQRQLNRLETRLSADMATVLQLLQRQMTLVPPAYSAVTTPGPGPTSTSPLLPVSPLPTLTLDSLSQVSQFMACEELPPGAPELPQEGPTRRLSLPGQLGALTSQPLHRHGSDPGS", "experiment": "primary screen, population patch clamp on CHO cells stably expressing hERG; higher = less effect of the substance", "units": {"hERG current change (%, negative = inhibition) at 10uM": "%"}, "values": [
      {"smiles": "Cc1cc(-c2ccccc2)cc(C)[n+]1Cc1ccccc1.[O-][Cl+3]([O-])([O-])[O-]", "hERG current change (%, negative = inhibition) at 10uM": 5.38},
      {"smiles": "Cc1ccc(C(=O)N/C(=C\\c2ccc(C(C)C)cc2)C(=O)NCCCN2CCOCC2)cc1", "hERG current change (%, negative = inhibition) at 10uM": -72.3},
      {"smiles": "COc1ccc(CNc2ccc3c(c2)ncn3-c2ccccc2OC)cc1", "hERG current change (%, negative = inhibition) at 10uM": -23},
      {"smiles": "COCCN(C(=O)CC1C(=O)NCCN1Cc1ccc(-c2ccccc2)cc1)C(C)C", "note": "(stereo not drawn)", "hERG current change (%, negative = inhibition) at 10uM": 1},
      {"smiles": "CN1CCC(=O)N(CCSc2ccccc2)CC1", "hERG current change (%, negative = inhibition) at 10uM": -3.36},
      {"smiles": "CC(=O)/C(N=Nc1nc2c([nH]1)c(=O)n(C)c(=O)n2C)=C(\\C)O", "hERG current change (%, negative = inhibition) at 10uM": 13.2},
      {"smiles": "COc1ccc(-c2cc(C(=O)NCC3CCCO3)c3ccccc3n2)c(OC)c1", "note": "(stereo not drawn)", "hERG current change (%, negative = inhibition) at 10uM": -0.667},
      {"smiles": "O=C(O)CCC(=O)N1CCN(c2ncccc2C(F)(F)F)CC1", "hERG current change (%, negative = inhibition) at 10uM": 9.74},
      {"smiles": "Cc1ccnc(NC(=O)C2CCN(S(=O)(=O)c3ccc4c(c3)CC(C)N4C(=O)C3CCC3)CC2)c1", "note": "(stereo not drawn)", "hERG current change (%, negative = inhibition) at 10uM": -0.431},
      {"smiles": "c1ccc(CN2CCN(c3nc(-c4ccccn4)nc4ccccc34)CC2)cc1", "hERG current change (%, negative = inhibition) at 10uM": 5.45},
      {"smiles": "COC(C(=O)N/N=C(\\C)CC(=O)Nc1ccc(N(C)C)cc1)c1ccccc1", "note": "(stereo not drawn)", "hERG current change (%, negative = inhibition) at 10uM": 15.3},
      {"smiles": "CCCC(=O)Nc1ccc(Cl)c(NC(=O)c2ccc([N+](=O)[O-])cc2Cl)c1", "hERG current change (%, negative = inhibition) at 10uM": -51.2},
      {"smiles": "Cc1c(N/C(=N/S(=O)(=O)c2ccccc2)c2ccc(Cl)cc2)c(=O)n(-c2ccccc2)n1C", "hERG current change (%, negative = inhibition) at 10uM": -30.7},
      {"smiles": "O=C(CSc1n[nH]c(=O)n1Cc1ccco1)c1ccc2c(c1)OCCO2", "hERG current change (%, negative = inhibition) at 10uM": 15},
      {"smiles": "COc1cc(NC(=O)CN2CCN(C(=O)C3CCCO3)CC2)c(OC)cc1Cl", "note": "(stereo not drawn)", "hERG current change (%, negative = inhibition) at 10uM": -12.5},
      {"smiles": "CC1CCC(N(C)C2CCN(C)CC2)CC1", "note": "(stereo not drawn)", "hERG current change (%, negative = inhibition) at 10uM": 11.3},
      {"smiles": "CC(=O)Nc1ccc(N=Nc2ccccc2)cc1", "hERG current change (%, negative = inhibition) at 10uM": 8.44},
      {"smiles": "CN(C)CCCN(C(=O)c1ccc(S(=O)(=O)N2CCc3ccccc3C2)cc1)c1nc2c(F)cc(F)cc2s1.Cl", "hERG current change (%, negative = inhibition) at 10uM": -15.2},
      {"smiles": "CCNC(=O)CSc1nnc(-c2cccc(S(=O)(=O)N(CC)CC)c2)n1CCc1ccccc1", "hERG current change (%, negative = inhibition) at 10uM": -9.82},
      {"smiles": "COc1ccc(CNC(=O)Cn2nc([N+](=O)[O-])c(Br)c2C)cc1OC", "hERG current change (%, negative = inhibition) at 10uM": -10.2},
      {"smiles": "O=C(Nc1cccc2c1CCCC2)C1CCCN(S(=O)(=O)c2cccc3nonc23)C1", "note": "(stereo not drawn)", "hERG current change (%, negative = inhibition) at 10uM": -1.23},
      {"smiles": "Cc1ccc(Nc2nc(N)nc(CN3CCc4ccccc4C3)n2)cc1", "hERG current change (%, negative = inhibition) at 10uM": -72.2},
      {"smiles": "FC(F)(F)c1ccccc1CN1CCC(Cc2ccccc2)CC1", "hERG current change (%, negative = inhibition) at 10uM": 12},
      {"smiles": "CCCOc1cccc(C(=O)Nc2cc(NC(=O)c3ccco3)ccc2OC)c1", "hERG current change (%, negative = inhibition) at 10uM": -81.2},
      {"smiles": "CC1CN(CCOCCOc2ccccc2-c2ccccc2)CC(C)O1.O=C(O)C(=O)O", "note": "(stereo not drawn)", "hERG current change (%, negative = inhibition) at 10uM": -13.5},
      {"smiles": "CC(NC(=O)C1CCN(C(=O)c2ccc(F)cc2)CC1)c1ccc(-n2ccnc2)cc1", "note": "(stereo not drawn)", "hERG current change (%, negative = inhibition) at 10uM": -64.7},
      {"smiles": "CCN1CCN(c2cc(C)c3cc(NC(=S)N(C)Cc4ccccc4)ccc3n2)CC1", "hERG current change (%, negative = inhibition) at 10uM": -77.7},
      {"smiles": "O=C(NC1CC2CCC(C1)N2Cc1ccccc1)c1ccccc1Cl", "note": "(stereo not drawn)", "hERG current change (%, negative = inhibition) at 10uM": -40.6},
      {"smiles": "O=C(CN(Cc1ccc(Cl)cc1)C(=O)c1csnn1)NCc1ccccc1", "hERG current change (%, negative = inhibition) at 10uM": -56.7},
      {"smiles": "C=CCn1c2ccccc2c2nnc(SC(CC)C(=O)Nc3nc(C)c(C(=O)OCC)s3)nc21", "note": "(stereo not drawn)", "hERG current change (%, negative = inhibition) at 10uM": -43.9},
      {"smiles": "CCOc1ccc2nc(N3CCC(C(=O)N4CCN(c5ccccn5)CC4)CC3)sc2c1", "hERG current change (%, negative = inhibition) at 10uM": -45.7},
      {"smiles": "Cc1nc(-c2ccncc2)nc(NCCNc2ncccc2C(F)(F)F)c1Cl", "hERG current change (%, negative = inhibition) at 10uM": 6.57},
      {"smiles": "COc1ccc(/C=N/n2c(=O)[nH]c3c([nH]c4ccc(Cl)cc43)c2=O)cc1CN1CCCCC1", "hERG current change (%, negative = inhibition) at 10uM": -13},
      {"smiles": "COc1cc(C(=O)NNC(=O)CSc2nnc3ccccn23)cc(OC)c1OC", "hERG current change (%, negative = inhibition) at 10uM": 15.4},
      {"smiles": "O=C(CCNS(=O)(=O)c1ccccc1)NNC(=O)COc1ccc(Cl)cc1", "hERG current change (%, negative = inhibition) at 10uM": 2.29},
      {"smiles": "CCCCCC(=O)Nc1cccc(C2=NOC3(C2)C[C@H](C(N)=O)N(C(=O)CCCCC)C3)c1", "note": "(stereo partly drawn)", "hERG current change (%, negative = inhibition) at 10uM": -70.7},
      {"smiles": "Cc1sc2ncn(CC(=O)NCC(=O)N3CCC4(CC3)OCCO4)c(=O)c2c1C", "hERG current change (%, negative = inhibition) at 10uM": -4.54},
      {"smiles": "CN(c1ccc(O)cc1)S(=O)(=O)c1ccc2ccccc2c1", "hERG current change (%, negative = inhibition) at 10uM": -12.8},
      {"smiles": "CC(=O)N1CCC(=NNC(=O)c2cc3ccccc3cc2O)CC1", "hERG current change (%, negative = inhibition) at 10uM": 16.8},
      {"smiles": "COc1cccc(CNC(=O)Cc2ccc(Br)cc2)c1", "hERG current change (%, negative = inhibition) at 10uM": 5.59},
      {"smiles": "Cc1cc(=O)oc2c(C)c(OCC(=O)N(C)C)ccc12", "hERG current change (%, negative = inhibition) at 10uM": 9.8},
      {"smiles": "CC(C)c1cc(N2CCN(C(=O)c3ccco3)CC2)n2c(nc3ccccc32)c1C#N", "hERG current change (%, negative = inhibition) at 10uM": -34.1},
      {"smiles": "Cc1ccc(-c2nc3nc4ccccc4nc3n2Cc2ccco2)cc1", "hERG current change (%, negative = inhibition) at 10uM": -18.7},
      {"smiles": "Nn1c(Cc2cccc3ccccc23)nnc1SC1CCOC1=O", "note": "(stereo not drawn)", "hERG current change (%, negative = inhibition) at 10uM": -0.158},
      {"smiles": "CCCCc1c(O)nc2sccn2c1=O", "hERG current change (%, negative = inhibition) at 10uM": -2},
      {"smiles": "CN(C)Cc1c(C(=O)N/N=C/CCc2ccccc2)nnn1-c1nonc1N", "hERG current change (%, negative = inhibition) at 10uM": -31.1},
      {"smiles": "CN1CCN(C(=O)c2ccc3nc(-c4ccccc4)c(-c4ccccc4)nc3c2)CC1", "hERG current change (%, negative = inhibition) at 10uM": 6.03},
      {"smiles": "CCCCCCCCn1c(N2CCN(c3cccc(Cl)c3)CC2)nc2c1c(=O)[nH]c(=O)n2C", "hERG current change (%, negative = inhibition) at 10uM": 5.65},
      {"smiles": "Cc1nnc(SCc2ccc(Cl)cc2)nc1/C=C/N(C)C", "hERG current change (%, negative = inhibition) at 10uM": -72.6},
      {"smiles": "O=C(O)C(=O)O.c1ccc(OCCN2CCOCC2)cc1", "hERG current change (%, negative = inhibition) at 10uM": 12},
      {"smiles": "Cc1ccc2nc3c(c(N)c2c1)CCN3c1ccccc1.O=C(O)C(=O)O", "hERG current change (%, negative = inhibition) at 10uM": -35.4},
      {"smiles": "OCCCc1nc2n(n1)C(c1ccccc1)C=C(c1ccccc1)N2", "note": "(stereo not drawn)", "hERG current change (%, negative = inhibition) at 10uM": -17.3},
      {"smiles": "ONC(=Nc1ccccc1Cl)c1ccccc1Cl", "hERG current change (%, negative = inhibition) at 10uM": -14},
      {"smiles": "COc1ccc(NC(C)=O)cc1NC(=O)CN1CCN(c2ccccn2)CC1", "hERG current change (%, negative = inhibition) at 10uM": 10.3},
      {"smiles": "O=C(CN1C(=O)/C(=C2\\SC(=S)N(CCS(=O)(=O)O)C2=O)c2ccccc21)Nc1cccc(Br)c1", "hERG current change (%, negative = inhibition) at 10uM": -73.1},
      {"smiles": "O=C(NC1CCCC1)c1cc(S(=O)(=O)N2CCOCC2)c(Cl)cc1Cl", "hERG current change (%, negative = inhibition) at 10uM": -8.15},
      {"smiles": "COc1ccccc1N(CC(=O)NCC1CCCO1)C(=O)CNS(=O)(=O)c1ccccc1", "note": "(stereo not drawn)", "hERG current change (%, negative = inhibition) at 10uM": -0.369}
    ]}
  ]
}
